According to PubChem BioAssay (NCATS):
Inconclusive results are not listed. A call without a number means that no potency is given here. Calls of active or inactive are those of the source. Unless noted, calls follow the shape of the full dose curve.

Experiments:
[1] = qHTS for Inhibitors of the Functional Ribonucleoprotein Complex (vRNP) of Lassa (LASV) Arenavirus: LASV Primary Screen - GLuc reporter signal (AID 1347082; calls by dose curve; tested in HEK293 reporter line; also: nearly all actives have a fitted effect of over 60% in size); details: LASV minigenome vRNP, Gaussia luciferase reporter; series mostly up to 57.5 µM
[2] = qHTS for Inhibitors of the Functional Ribonucleoprotein Complex (vRNP) of Lassa (LASV) Arenavirus: Viability assay - alamar blue signal for LASV Primary Screen (AID 1347083; calls by dose curve; tested in HEK293 reporter line; also: nearly all actives have a fitted effect of over 80% in size; also: potency is read from the fitted curve at half-maximal effect); details: cell viability, alamar blue fluorescence (LASV minigenome counter-screen); series mostly up to 57.5 µM
[3] = qHTS for Inhibitors of the Functional Ribonucleoprotein Complex (vRNP) of Lymphocytic Choriomeningitis Arenaviruses (LCMV): Viability assay - alamar blue signal for LCMV Primary Screen (AID 1347085; calls by dose curve; tested in HEK293 reporter line; also: nearly all actives have a fitted effect of over 80% in size; also: potency is read from the fitted curve at half-maximal effect); details: alamar blue viability counter-screen, LCMV vRNP screen cells; series mostly up to 57.5 µM
[4] = molecular target: Nucleoprotein (Lymphocytic choriomeningitis virus (strain Armstrong)) (UniProt P09992); experiment: qHTS for Inhibitors of the Functional Ribonucleoprotein Complex (vRNP) of Lymphocytic Choriomeningitis Arenaviruses (LCMV): LCMV Primary Screen - GLuc reporter signal (AID 1347086); details: LCMV minigenome vRNP cell assay, Gaussia luciferase reporter; series mostly up to 57.5 µM; also: nearly all actives have a fitted effect of over 70% in size; also: potency is read from the fitted curve at half-maximal effect
Nucleoprotein (Lymphocytic choriomeningitis virus (strain Armstrong)), sequence (P09992 whole entry, looked up): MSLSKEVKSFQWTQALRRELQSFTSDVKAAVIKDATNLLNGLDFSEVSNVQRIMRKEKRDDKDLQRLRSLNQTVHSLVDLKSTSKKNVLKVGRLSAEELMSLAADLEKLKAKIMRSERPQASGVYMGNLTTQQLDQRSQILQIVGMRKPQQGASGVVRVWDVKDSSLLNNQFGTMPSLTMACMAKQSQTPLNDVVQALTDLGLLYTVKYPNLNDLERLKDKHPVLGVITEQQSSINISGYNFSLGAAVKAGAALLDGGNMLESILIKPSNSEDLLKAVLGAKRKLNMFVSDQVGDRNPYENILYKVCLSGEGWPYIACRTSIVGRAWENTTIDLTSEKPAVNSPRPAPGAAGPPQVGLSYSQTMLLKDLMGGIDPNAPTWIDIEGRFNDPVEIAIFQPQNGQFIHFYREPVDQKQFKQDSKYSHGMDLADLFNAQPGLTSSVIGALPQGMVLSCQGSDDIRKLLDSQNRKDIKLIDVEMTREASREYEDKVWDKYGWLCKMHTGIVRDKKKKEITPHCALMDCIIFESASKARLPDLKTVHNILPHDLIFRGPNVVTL

Compound	Potency [1]	Potency [2]	Potency [3]	Potency [4]
Cc1c(O)cccc1C(=O)N[C@@H](CSc1ccccc1)[C@H](O)CN1C[C@H]2CCCC[C@H]2C[C@H]1C(=O)NC(C)(C)C	inactive	inactive	inactive	inactive
NC(=O)C(c1ccccc1)(c1ccccc1)[C@@H]1CCN(CCc2ccc3c(c2)CCO3)C1	inactive	inactive	inactive	inactive
O=c1n(CCCN2CCN(c3cccc(Cl)c3)CC2)nc2ccccn12	inactive	inactive	inactive	inactive
Cc1cn([C@H]2C[C@H](N=[N+]=[N-])[C@@H](CO)O2)c(=O)[nH]c1=O	inactive	inactive	inactive	inactive
O=C1Nc2ccc(Cl)cc2[C@@](C#CC2CC2)(C(F)(F)F)O1	inactive	inactive	inactive	inactive
C[n+]1ccccc1/C=N/O	inactive	inactive	inactive	inactive
CNCCCC1c2ccccc2C=Cc2ccccc21	inactive	inactive	inactive	inactive
CC/C=C(\C(=O)N[C@@H]1C(=O)N2C(C(=O)OCOC(=O)C(C)(C)C)=C(COC(N)=O)CS[C@H]12)c1csc(N)n1	inactive	inactive	inactive	inactive
COC(=O)Nc1nc2ccc(C(=O)c3ccccc3)cc2[nH]1	inactive	3.43 µM (active)	6.85 µM (active)	5.44 µM (active)
C[C@H]1[C@H](NC(=O)/C(=N/OC(C)(C)C(=O)O)c2csc(N)n2)C(=O)N1S(=O)(=O)O (stereo in doubt)	inactive	inactive	inactive	inactive
CC(c1cc2ccccc2s1)N(O)C(N)=O (centres undefined)	inactive	inactive	inactive	inactive
CN(CCOc1ccc(CC2SC(=O)NC2=O)cc1)c1ccccn1 (centres undefined)	inactive	inactive	inactive	inactive
COc1ccc2nc(S(=O)Cc3ncc(C)c(OC)c3C)[nH]c2c1 (centres undefined)	inactive	inactive	inactive	inactive
CCOC(=O)[C@H](CCc1ccccc1)N[C@@H](C)C(=O)N1Cc2ccccc2C[C@H]1C(=O)O	inactive	inactive	inactive	inactive
CO/N=C1\CN(c2nc3c(cc2F)c(=O)c(C(=O)O)cn3C2CC2)CC1CN (centres undefined)	inactive	inactive	inactive	inactive
O=NN(CCCl)C(=O)NCCCl	inactive	inactive	inactive	inactive
